Here are results for eight molecules from the supplement of paper PMC4022240.

± gives the standard deviation.

Common to all, as to test: peptide microarray binding signal (635 nm), min-max normalized on array (fraction of array maximum); higher = stronger binding
Test [1] has as its target T1, HaloTag-ATRX ADD domain (163-292).
T1 chain: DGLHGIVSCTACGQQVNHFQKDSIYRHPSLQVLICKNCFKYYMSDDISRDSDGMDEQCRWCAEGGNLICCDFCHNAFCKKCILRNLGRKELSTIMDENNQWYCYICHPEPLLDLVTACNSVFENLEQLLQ
In a few lines:
(§1)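 Arrays carried histone 13-mer peptide–cellulose conjugates printed in triplicate on nitrocellulose alongside a Cy3 tracer. After overnight blocking at 4°C, they were incubated for 1 h at 4°C with biotin-labelled HaloTag reader fusions (10 nM to 1 μM) plus streptavidin-Alexa Fluor 647, or with rabbit histone antibodies (1:10,000 to 1:2,000) plus anti-rabbit Alexa 647. Scanning on an Axon GenePix 4000B used 635 nm for signal and 532 nm for misprints. The binding signal reported is each triplicate's mean spot intensity after per-library min-max scaling.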

In test [2] the target is HaloTag-ING2 PHD (mouse Ing2 200-280). In a few lines: as §1
Test [3] concerns the target anti-H3K4me3 antibody ab8580. A digest of the protocol: as §1
Test [4] addresses anti-H3K9me3 antibody ab8898. A digest of the protocol:
as §1

Setting [5] is: peptide region: H4 16-28, binder concentration: 1:2,000 dilution.
Where [6] appears, read: peptide region: H4 16-28, peptide modifications: H4K20me3, binder concentration: 1:2,000 dilution.
Setting [7] is: peptide region: H4 16-28, peptide modifications: H4K20me1, binder concentration: 1:2,000 dilution.
Setting [8] is: peptide region: H4 16-28, peptide modifications: H4K20ac, binder concentration: 1:2,000 dilution.
Setting [9] is: peptide region: H4 16-28, peptide modifications: H4K20me2, binder concentration: 1:2,000 dilution.
[10] abbreviates: peptide region: H4 16-28, peptide modifications: H4R19cit, binder concentration: 1:2,000 dilution.
[11] abbreviates: peptide region: H4 16-28, peptide modifications: H4R19me1, binder concentration: 1:2,000 dilution.
Setting [12] is: peptide region: H4 8-19, peptide modifications: H4K8ac H4K16ac, binder concentration: 1:2,000 dilution.
The mark [13] stands for this setting: peptide region: H4 8-19, peptide modifications: H4K8ac H4K16ac, binder concentration: 1:10,000 dilution.

As for KRHRKVLRDNIQG [H4 16-28 K R H R K V L R D N I Q G], the “peptide microarray binding signal” value in test [1] (peptide region: H4 16-28, binder concentration: 500 nM) worked out at 0.000238 ± 2.5e-06; in test [2] (peptide region: H4 16-28, binder concentration: 100 nM), 0.000354 ± 4.1e-06; in test [3] (setting [5]), 0.000132 ± 1.5e-06; in test [4] (setting [5]) it was 6.04e-05 ± 2.7e-06.
As to KRHRKVLRDNIQG [H4 16-28 K R H R Kme3 V L R D N I Q G], the “peptide microarray binding signal” value came to 0.000667 ± 3.7e-05 in test [1] (peptide region: H4 16-28, peptide modifications: H4K20me3, binder concentration: 500 nM); 7.09e-05 ± 1.5e-06 in test [2] (peptide region: H4 16-28, peptide modifications: H4K20me3, binder concentration: 100 nM); 0.000982 ± 0.00023 in test [3] (setting [6]); 1.51e-05 ± 1.7e-07 in test [4] (setting [6]).
For the molecule KRHRKVLRDNIQG [H4 16-28 K R H R Kme V L R D N I Q G], the “peptide microarray binding signal” value in test [1] (peptide region: H4 16-28, peptide modifications: H4K20me1, binder concentration: 500 nM) was found to be 0.000143; in test [2] (peptide region: H4 16-28, peptide modifications: H4K20me1, binder concentration: 100 nM), 0.000283; in test [3] (setting [7]), 7.55e-05 ± 8.5e-07; in test [4] (setting [7]) it was 4.53e-05.
With KRHRKVLRDNIQG [H4 16-28 K R H R Kac V L R D N I Q G], the “peptide microarray binding signal” value in test [1] (peptide region: H4 16-28, peptide modifications: H4K20ac, binder concentration: 500 nM) amounted to 0.000524 ± 1.1e-05; in test [2] (peptide region: H4 16-28, peptide modifications: H4K20ac, binder concentration: 100 nM), 0.000354 ± 4.1e-06; in test [3] (setting [8]), 0.000529 ± 9.8e-05; in test [4] (setting [8]), 3.02e-05 ± 3.4e-07.
Regarding KRHRKVLRDNIQG [H4 16-28 K R H R Kme2 V L R D N I Q G], the “peptide microarray binding signal” value in test [1] (peptide region: H4 16-28, peptide modifications: H4K20me2, binder concentration: 500 nM) amounted to 0; in test [2] (peptide region: H4 16-28, peptide modifications: H4K20me2, binder concentration: 100 nM), 0.000142 ± 1.7e-06; in test [3] (setting [9]), 5.66e-05 ± 1.1e-06; in test [4] (setting [9]) it was 1.51e-05 ± 1.7e-07.
In the case of KRHRKVLRDNIQG [H4 16-28 K R H Rcit K V L R D N I Q G], the “peptide microarray binding signal” value was found to be 0.000476 ± 2.1e-05 in test [1] (peptide region: H4 16-28, peptide modifications: H4R19cit, binder concentration: 500 nM); 0.000283 ± 5.7e-06 in test [2] (peptide region: H4 16-28, peptide modifications: H4R19cit, binder concentration: 100 nM); 9.44e-05 ± 2.1e-06 in test [3] (setting [10]); 3.02e-05 ± 3.4e-07 in test [4] (setting [10]).
With KRHRKVLRDNIQG [H4 16-28 K R H Rme K V L R D N I Q G], the “peptide microarray binding signal” value in test [1] (peptide region: H4 16-28, peptide modifications: H4R19me1, binder concentration: 500 nM) is 9.52e-05 ± 1e-06; in test [2] (peptide region: H4 16-28, peptide modifications: H4R19me1, binder concentration: 100 nM), 0.000425 ± 4.9e-06; in test [3] (setting [11]) it was 0.000113 ± 2.2e-06; in test [4] (setting [11]), 1.51e-05 ± 1.7e-07.
As to KGLGKGGAKRHRK [H4 8-19 Kac G L G K G G A Kac R H R K], the “peptide microarray binding signal” value was determined as 0.000439 ± 1.5e-05 in test [1] (peptide region: H4 8-19, peptide modifications: H4K8ac H4K16ac, binder concentration: 50 nM); 9.52e-05 ± 1e-06 in test [1] (peptide region: H4 8-19, peptide modifications: H4K8ac H4K16ac, binder concentration: 500 nM); 0.0043 ± 0.0012 in test [2] (peptide region: H4 8-19, peptide modifications: H4K8ac H4K16ac, binder concentration: 10 nM); 0.000283 in test [2] (peptide region: H4 8-19, peptide modifications: H4K8ac H4K16ac, binder concentration: 100 nM); 0.000113 in test [3] (setting [12]); 0.00143 ± 0.00034 in test [3] (setting [13]). Besides, the figures for the “peptide microarray binding signal” value in test [4] (setting [12]) and in test [4] (setting [13]) were 4.53e-05 and 5.77e-05 ± 6.6e-07, respectively.
